The list is not random: actives were taken first. Their share in the collection is about 18%.
KAT2A inh – GCN5L2 (KAT2A) acetyltransferase inhibition; GCN5L2 HAT assay, ThioGlo1 CoA-SH fluorescence; Potency, µM (highest dose often 58.9 µM), inactives show top-dose activity change, negative = inhibition, actives largely listed as inhibitors; 390,000 tested, 0.21% active
Target sequence (Q92830 whole entry, looked up): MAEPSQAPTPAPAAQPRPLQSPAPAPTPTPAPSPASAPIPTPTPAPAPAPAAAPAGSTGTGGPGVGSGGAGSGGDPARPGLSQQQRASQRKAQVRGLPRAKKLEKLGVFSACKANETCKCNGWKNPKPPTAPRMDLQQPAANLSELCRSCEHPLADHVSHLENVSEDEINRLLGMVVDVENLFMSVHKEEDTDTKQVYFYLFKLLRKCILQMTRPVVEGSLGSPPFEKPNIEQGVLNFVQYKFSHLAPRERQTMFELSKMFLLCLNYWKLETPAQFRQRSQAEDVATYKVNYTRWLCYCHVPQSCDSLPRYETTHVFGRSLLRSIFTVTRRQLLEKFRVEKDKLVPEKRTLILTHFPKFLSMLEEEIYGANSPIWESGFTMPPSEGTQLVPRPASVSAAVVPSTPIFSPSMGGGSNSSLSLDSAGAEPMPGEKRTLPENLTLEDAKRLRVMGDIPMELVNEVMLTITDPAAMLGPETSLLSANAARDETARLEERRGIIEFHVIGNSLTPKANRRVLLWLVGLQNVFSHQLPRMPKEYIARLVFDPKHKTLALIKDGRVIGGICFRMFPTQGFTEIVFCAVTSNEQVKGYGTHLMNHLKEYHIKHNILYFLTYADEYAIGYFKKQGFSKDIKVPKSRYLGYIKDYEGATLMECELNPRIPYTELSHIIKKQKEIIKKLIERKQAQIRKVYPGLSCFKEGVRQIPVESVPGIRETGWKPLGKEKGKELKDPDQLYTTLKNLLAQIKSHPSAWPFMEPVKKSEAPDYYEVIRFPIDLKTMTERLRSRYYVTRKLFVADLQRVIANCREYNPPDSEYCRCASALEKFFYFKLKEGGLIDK
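GCN5L2 (20nM final) in 50mM HEPES, 0.1mM EDTA pH 7.5, 0.01% Tween-20 was preincubated 15 min at room temperature with compound, then given ThioGlo1 (50uM), H3(1-25) peptide (75uM) and acetyl-CoA (70uM); CoA-thiol fluorescence (Ex340/Em540) was read at 0 and 20 min.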
DT40 TDP1 no CPT – qHTS for Inhibitors of human tyrosyl-DNA phosphodiesterase 1 (TDP1): qHTS in cells in absence of CPT | DT40 Tdp1-/- hTDP1 cells, no CPT, ATP luminescence, 48 h | Potency, µM (doses to about 46.2 µM), inactives show top-dose activity change, negative = growth inhibition, most hits filed as inhibitors | 420,000 tested, 15% active; further: nearly all actives have a fitted effect of over 55% in size
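Growth kinetics read by CellTiter-Glo luminescence after ≥48 hr at 37 °C. Cells: DT40 Tdp1-/- stably carrying human TDP1, 400 per well, compound exposure in the absence of CPT (DMSO vehicle).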
TDP1 block – TDP1 (human) enzyme inhibition; Q9NUW8; recombinant TDP1, AlphaScreen DNA substrate cleavage; Potency, µM (titrated, usually from 130 µM), inactives show at the highest dose activity change, negative = inhibition, hits mostly inhibitors; 350,000 tested, 0.28% active; AID 485290; further: nearly all actives have a fitted effect of over 40% in size
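Signal: AlphaScreen proximity between streptavidin donor and anti-FITC acceptor beads on intact substrate. Reaction: Tdp1 1 nM, substrate 15 nM final, 5 min RT after 15 min compound preincubation.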
TDP1 cell CPT – DT40-hTDP1 cell growth loss with CPT | 420,000 tested, 12% active | Potency, µM (top dose mostly 46.2 µM), inactives show top-dose activity change, negative = growth inhibition, usual class: inhibitors | chicken DT40 Tdp1-/-;hTDP1 cells + 20 nM CPT, ATP luminescence, 48 h | AID 686979; further: nearly all actives have a fitted effect of over 55% in size
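Cell growth measured by CellTiter-Glo luminescence after a minimum 48 h, 37 C compound exposure with 20 nM CPT in Tdp1-knockout DT40 cells stably expressing hTDP1, seeded 400/well; qHTS titration format.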
PLK1 PBD block – blocks phosphopeptide binding to human PLK1 polo-box domain; P53350; 360,000 tested, 2.8% active; Potency, µM, for the others: max response, negative = inhibition, most hits filed as inhibitors; Plk1 PBD binding of FITC phosphopeptide, fluorescence polarization; further: series mostly up to about 57 µM; nearly all actives have a fitted effect of over 65% in size
VDR inh – blocks the human vitamin D receptor; AID 504847; Potency, µM, for inactives: max response, negative = inhibition, most hits filed as inhibitors; VDR-SRC2-3 peptide fluorescence polarization, 2 h; 400,000 tested, 0.93% active
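The screen uses fluorescence polarization to detect compounds that interfere with recruitment of the SRC2-3 coactivator peptide to VDR; plates are read after 2 h at room temperature.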
Active calls of the source: *; ? = inconclusive; · = no result given; + = active, no number; [ ] = another dose, or the depositor's remark. The call rests on the fitted dose curve; in most records, active means well fitted curve in the direction sought with a large enough effect; inconclusive means small, poorly fitted or top-dose-only effect, or another doubt; inactive means no such curve, though single readings can be large; an effect the other way counts as inactive or inconclusive. On the % scale 0 is the no-effect control and ±100 the full control effect; potency means the concentration at half of the fitted maximal effect.

SMILES	KAT2A inh	DT40 TDP1 no CPT	TDP1 block	TDP1 cell CPT	PLK1 PBD block	VDR inh
CCC(C)n1c(SCC(=O)NC2CC2)nc2ccccc2c1=O (configuration not stated)	·	?	·	?	3%	·
O=S(=O)(NCCc1ccccc1)c1cccc(S(=O)(=O)N2CCOCC2)c1	1%	?	2%	-28%	1%	10%
CCOC(=O)C1=CC[C@@H](c2ccccc2)N(S(=O)(=O)c2ccc(C)cc2)[C@H]1c1ccccc1C	·	9.2µM*	·	13µM*	-12%	·
Cc1noc(C)c1C(=O)N1CCC[C@@]2(CCN(c3cccc(-c4ccccc4)c3)C2)C1	-6%	18µM*	·	16µM*	·	40µM*
CCc1nc(SCC(=O)N2CCN(C(=O)c3ccco3)CC2)c2c3c(sc2n1)CCCC3	3%	13µM*	9%	?	-9%	-20%
O=C(CCc1nc2ccccc2s1)N1CCN(c2ccccc2)CC1	-2%	?	-4%	-27%	-9%	-26%
NC(=O)c1sc(-c2ccsc2)cc1NS(=O)(=O)c1ccc(C(F)(F)F)cc1	-20%	?	·	-24%	?	-17%
O=C1S/C(=C\c2cccs2)C(=O)N1c1ccc(O)cc1	4%	-20%	·	-25%	-8%	6%
Cc1cccc(Nc2ncc3c(n2)CC(c2ccco2)CC3=O)c1 (configuration not stated)	0%	21µM*	-5%	?	-3%	10%
CCC(C)(C)C(=O)OC1CC(C)C=C2C=CC(C)C(CCC3CC(O)CC(=O)O3)C21 (configuration not stated)	3%	21µM*	15%[56.1 µM]	26µM*	·	?
O=c1[nH]c(SCc2ccccc2)nc2[nH]ncc12	-12%	-12%	2%	16%	1%	-2%
Cc1cc2ccccc2n2c(SCC(=O)Nc3ccc(S(=O)(=O)N4CCC(C)CC4)cc3)nnc12	-19%	23µM*	5%	29µM*	-6%	-17%
O=C(Nc1cc(C(=O)N2CCN(CCO)CC2)c2c(c1)ncn2C1CCCC1)c1ccccc1	·	-10%	·	18%	·	·
Cc1cc(C)c(S(=O)(=O)N2CCC(n3c(C(F)(F)F)nc4cccnc43)CC2)c(C)c1	-12%	?	8%	?	·	0%
COc1cccc(CNC(=O)C2Cc3ccccc3CN2C(C)=O)c1 (configuration not stated)	-3%	-28%	·	?	30µM*	?
CC(=O)Nc1cc(-c2ccccc2CN(C)C)cn2c(-c3ccc(C(C)=O)cc3)cnc12	·	16µM*	·	?	-3%	·
C[C@H](CO)N1C[C@H](C)[C@@H](CN(C)Cc2ccc(Cl)c(Cl)c2)Oc2c(NC(=O)C3CC3)cccc2C1=O	-5%	23µM*	1%	16µM*	2%	-5%
O=C(NNC(=S)NC(=O)c1cccs1)c1ccc(NC(=O)c2ccccc2)cc1	1%	?	10%	26µM*	-11%	-21%
COC(=O)c1ccc(C(NC(=O)OCc2ccccc2)/C(C)=C/[C@@H](C)C(=O)NCCc2c[nH]c3ccc(OC)cc23)cc1 (some centres not stated)	·	·	10%	·	·	·
O=C(CCc1ccc(Oc2cc([N+](=O)[O-])cc([N+](=O)[O-])c2)cc1)N1CCCCCC1	26%	?	3%	18µM*	-12%	?
O=C(Nc1ccccc1N1CCCC1)c1ccccc1F	-12%	-22%	9%	?	0%	13%
CC(=O)Nc1ccc(NC(=O)CN(c2cccc([N+](=O)[O-])c2)S(C)(=O)=O)cc1	-1%	?	8%	?	4%	-26%
CCOc1ccc(N2C(=O)CC(N(Cc3ccco3)C(=O)CCC(=O)O)C2=O)cc1 (configuration not stated)	1%	3%	3%	-2%	-1%	-6%
O=C(c1ccco1)n1nc(-c2ccc(Cl)cc2)nc1NCc1ccc(F)cc1	-4%	·	0%	·	·	7%
OCCN(Cc1ccccc1)Cc1cccc(Cl)c1Cl	-10%	?	16µM*	?	4%	-6%
SMILES	KAT2A inh	DT40 TDP1 no CPT	TDP1 block	TDP1 cell CPT	PLK1 PBD block	VDR inh
O=C1NC(=O)/C(=C\c2ccc(Br)o2)S1	-4%	-25%	·	0%	-22%	-15%
O=c1cc(CN(Cc2ccccc2)Cc2ccccc2)c2c(ccc3ccccc32)o1	·	?	·	29µM*	-22%	·
Cc1nn(CC(=O)NCC(C)c2ccccc2)c(=O)c2cc3ccccc3n12 (configuration not stated)	-2%	-28%	0%	-23%	·	-8%
O=C(Oc1cccc2ccccc12)c1cc(Cl)nc2ccccc12	-16%	?	0%	-26%	-10%	-9%
COc1cccc(NC(=O)CN(C)C(=O)CCCc2nc3ccccc3s2)c1	-4%	-17%	-1%[0.505 µM]	-17%	-8%	9%
COc1cc2c(=O)c(C(=O)c3ccc(F)cc3)cn(Cc3cccc(F)c3)c2cc1OC	-9%	16µM*	6%	21µM*	·	-8%
Clc1ccc(C2=Nc3cc(Cl)ccc3OC2)cc1	-2%	?	-5%	?	-6%	?
Fc1cccc(CN2CCc3nc(Nc4ccc5c(c4)OCCO5)ncc3C2)c1F	-13%	26µM*	9%	?	·	3%
O=C(/C=C/c1ccc(Cl)cc1Cl)Nc1ccncc1	-5%	15µM*	-8%	?	-2%	19%
O=c1c(-c2ccc(Cl)cc2)nc2cnc(N3CCNCC3)nc2n1Cc1cccs1	?	21µM*	·	6.5µM*	·	71%
COc1ccc(/C=N/NC(=O)c2ccc(Br)cc2)cc1CN1CCOCC1	-3%	-14%	4%	14%	-8%	-19%
Fc1ccc(CNC(=S)Nc2cccc(C(F)(F)F)c2)cc1	-3%	18µM*	3%	?	-16%	-4%

Screens from PubChem BioAssay.
